High-throughput results deposited in PubChem BioAssay by Broad Institute.
Casp6 inh = blocks human caspase-6 cleavage activity; AID 686996; inhibition, % at 12.5 µM; purified caspase-6, Z-VEID-R110 cleavage fluorescence; hit rate 0.53% among 350,000; P55212;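 active means mean inhibition across replicates at least about 35%, with every replicate also reaching that limit, limit read from the data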;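 further: 0% = median of neutral control wells and 100% = no fluorescence left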
NSD2 HMT inh = NSD2 (human) methyltransferase inhibition. O96028. hit rate 0.54% among 310,000. NSD2 peptide methylation, AlphaScreen, 120 min. inhibition, % at 12.5 µM; in the data active means inhibition above about 50%
PglD DTNB = PglD (C. jejuni) enzyme inhibition; purified PglD enzyme, DTNB colorimetric CoA detection; inhibition, % at 12.5 µM; hit rate 0.098% among 360,000; AID 602405; in the data active means inhibition above about 16%, passing the limit was not always enough
ALR H2O2 inh = blocks human ALR sulfhydryl oxidase activity | inhibition, % (concentration not given with the values) | P55789 | AID 485317 | hit rate 3.8% among 290,000 | purified ALR, DTT oxidation, H2O2 HRP-luminol luminescence;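 active means mean replicate inhibition above about 79%, with every replicate also reaching it, limit read from the data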
F508del corr = CFTR F508del correction in bronchial cells. CFBE cells, YFP halide quenching; stimulated with forskolin plus potentiator P3; % fluorescence drop versus neutral controls. activity (quench increase), % at 7.58 µM. hit rate 0.36% among 350,000. AID 720511;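 active means mean added fluorescence quench of at least 8% versus neutral control, with both replicates also reaching 8%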;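 further: cells transiently co-express mutant CFTR-F508del with the halide-sensitive YFP; corrector assay measuring rescue of mutant channel to the surface after 24 h compound exposure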
HIV Env fusion = inhibitors of HIV Env-mediated cell fusion. HeLa-JRFL Env/CEM21 cell fusion, luciferase. inhibition, % at 12.3 µM. hit rate 1.1% among 360,000;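 active means mean replicate inhibition score of at least 50 and every replicate individually at or above 50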;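 further: 0% = plate neutral controls and 100% = maraviroc near 300 nM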
* marks the source's active call; other numbers are inactive results; ? = inconclusive; · = no result shown; [ ] = another dose, or the depositor's remark. Rows were chosen to be rich in hits. Some 4.1% of all compounds tested hit in one or more screens of this group.

SMILES	Casp6 inh	NSD2 HMT inh	PglD DTNB	ALR H2O2 inh	F508del corr	HIV Env fusion
Nc1cc(=O)nc(SCC(=O)Nc2ccccc2Cl)n1-c1ccccc1	-0.7	-0.7	·	99.2*	-1.3	-24.6
CCCCOc1ccc(C(=O)NCCc2ccccc2)cc1	1.1	-1.3	-6.7	-2.0	0.2	-64.1
CC(NC(=O)Nc1ccc(O)cc1)(C(F)(F)F)C(F)(F)F	·	-3.5	4.1	98.4*	·	·
CC1CCc2sc(-c3n[nH]c(=S)o3)cc2C1 (configuration not stated)	1.8	1.2	·	98.2*	3.2	-31.3
C/C(=N\NC(=O)c1ccc(O)cc1)c1ccc2c(c1)Nc1ccccc1S2	1.0	-0.9	1.1	98.7*	-3.2	-8.6
COC(=O)c1ccc(NC(=O)CSc2nn3c(=O)c(C)nnc3s2)cc1	1.7	2.2	4.4	93.2*	1.1	-13.0
COC(=O)c1ccc(C)c(NC(=O)CSc2sc3c(O)cc(=O)[nH]c3c2C#N)c1	54.4*	28.3	-3.2	?	-0.5	2.3
Cc1cccc(C(=O)Nc2nnc(-c3ccncc3)o2)c1	3.4	-2.6	·	97.2*	5.0	3.6
CO[C@H]1CN(C)C(=O)c2ccc(NC(C)=O)cc2OC[C@H](C)N(Cc2ccccc2C(=O)O)C[C@@H]1C	-3.4	·	·	·	-2.4	·
Cn1cnnc1SCC(=O)c1cc2ccccc2o1	-0.3	0.3	·	88.1*	-2.7	-7.7
CCN1CCN(CCNC(=O)CSCc2nc(-c3ccc(OC)c(OC)c3)oc2C)CC1	·	-2.3	·	99.4*	·	-23.5
Oc1ccc(N2CCN(CC(O)c3ccccc3)CC2)cc1 (configuration not stated)	1.9	0.1	1.4	98.8*	-1.0	9.5
O=C1COc2ccc(-c3csc(=Nc4ccc(OC(F)F)cc4)n3CC3CCCO3)cc2N1 (configuration not stated)	·	0.1	5.1	19.0	·	92.4*
Cc1cc(C)nc(OC(C(=O)O)C(OCCc2ccccc2)(c2ccc(F)cc2)c2ccc(F)cc2)n1 (configuration not stated)	3.2	2.3	1.4	-43.3	-1.3	2.1
COc1ccc(NC(=O)CSc2nn3c(=O)c(C)nnc3s2)cc1	-1.5	-1.8	-3.8	65.0	1.2	-17.9
Cn1ccnc1SCC(=O)c1cc2ccccc2o1	·	7.0	-0.6	-1.6	·	-41.0
C[C@@H]1CN([C@H](C)CO)C(=O)c2cccc(NC(=O)c3ccncc3)c2O[C@@H]1CN(C)Cc1ccc(C(=O)O)cc1	-2.4	·	1.4	-1.6	0.8	113.9*
O=S(=O)(c1ccc(Oc2ccc(S(=O)(=O)N(CCO)CCO)cc2)cc1)N(CCO)CCO	1.2	1.4	·	-9.2	-1.2	13.8
Cc1nn(-c2ccccc2)c2[nH]c(=O)c(CNc3ccc(N4CCOCC4)cc3)cc12	·	-2.2	1.2	96.7*	·	·
Cc1cccc(NC(=O)CSCC(=O)Nc2sccc2C#N)c1	6.0	1.5	0.7	98.4*	-0.9	·
CCOC(=O)c1ccc(CC(=O)c2ccc(O)cc2O)o1	·	·	·	25.8	·	·
CC(=O)N1CCN=C1SCc1cccc(C)c1	-2.4	2.4	-5.3	96.1*	-0.5	-1.6
CC(=O)NCC(=O)OCC(=O)c1ccc(Br)cc1	·	-0.3	-2.0	-11.1	·	-39.2
CC(=O)c1sc(NC(=O)CCNC(=O)c2ccco2)nc1-c1ccccc1	3.3	2.6	-11.7	1.7	-0.7	62.4*
COc1ccccc1-c1ccc(C2[C@@H]3CN(S(=O)(=O)c4ccccc4)C[C@H]2N3)cc1 (some centres not stated)	·	·	·	·	-3.7	·
SMILES	Casp6 inh	NSD2 HMT inh	PglD DTNB	ALR H2O2 inh	F508del corr	HIV Env fusion
O=c1c2c([nH]c3ccccc13)CCCC2	·	1.9	0.8	-4.2	·	·
Cc1ccc(C(C(=O)NC2CCCC2)N(Cc2ccc(F)cc2)C(=O)c2csnn2)o1 (configuration not stated)	·	0.2	·	-2.2	·	41.9
CN(C)/C=C/c1c([N+](=O)[O-])c2ccc(O)cc2n1-c1ccccc1	8.5	2.4	·	6.7	-3.8	35.0
COc1ccc(CNC(=O)C[C@@H]2C=C[C@@H](NC(=O)Nc3ccc4c(c3)OCO4)[C@H](CO)O2)cc1	0.7	·	-0.3	·	-0.6	2.4[16.7 µM]
CN(C)C(=O)[C@@H]1[C@@H](CO)[C@@H]2Cn3c(ccc(-c4ccccc4)c3=O)[C@H]1N2Cc1ccccn1	·	·	3.5	·	·	·
COc1ccc(-c2cnc3c(c2)C(=O)N([C@@H](C)CO)C[C@@H](C)[C@H](CN(C)S(=O)(=O)c2ccc(OC)cc2)O3)cc1	·	·	·	·	-0.1	-0.5[16.7 µM]
